Assay results: PubChem BioAssay
Unmarked numbers belong to inactive results. Activity calls are given as the source filed them.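 The calls were made as follows, unless noted: active = mean inhibition above 46.68%, the untreated control wells mean plus 3 SD; inactive = the rest.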

tested on: transactivating tegument protein VP16 (Human herpesvirus 1), Gal4-VP16 luciferase reporter; experiment: repression of VP16-driven luciferase reporter – cell-based, luminescence, high throughput, counter-screen for SRC3 inhibitor project (AID 588794; in the data active = inhibition above about 30%); conditions: mammalian cells, at 3.6 µM, hits give high values

| Compound | inhibition |
| --- | --- |
| CCOC(=O)c1c(C)c2c(=O)[nH]cnc2n1-c1ccccc1 | 36.8% (active) |
| COc1ccc(-n2cnc3c(sc4nccc(N(C)C)c43)c2=O)cc1 | 22.4% |
| COc1ccc(-n2cc(-c3ccccc3)[n+]3c2CCCCC3)cc1 | 22% |
| COc1ccc(/C=C2\N=C(C(C)(C)C)OC2=O)c(OC)c1 | 19.2% |
| CN(CC1CCCO1)S(=O)(=O)c1ccc(C(=O)Nc2nc3cc4c(cc3s2)OCO4)cc1 (stereo not drawn) | 39.8% (active) |
| CN1CC(=O)N2C(c3cccc([N+](=O)[O-])c3)c3[nH]c4ccccc4c3C[C@H]2C1=O (stereo partly drawn) | 36.7% (active) |
| N=c1c2c(-c3ccccc3)c(-c3ccccc3)n(Cc3ccccc3)c2ncn1CCCO | 53.2% (active) |
| O=C(N/N=C/c1cc([N+](=O)[O-])ccc1O)c1cccc(N2CCCC2=O)c1 | 14.3% |
| CCc1ccc(-c2cc(C(F)(F)F)n3nc(C(=O)Nc4cnn(Cc5ccc(C)cc5)c4)cc3n2)s1 | 9.55% |
| c1ccc(CNc2c3ccccc3nc3ccccc23)cc1 | 43.6% (active) |
| Nc1nccc(-c2ccc(-n3cnc4ccccc43)cc2)n1 | 27.4% |
| CN=C1S/C(=C\c2cc(C)n(-c3ccccc3F)c2C)C(=O)N1C | -38.2% |
| COC(CN(C(=O)CCl)C(C(=O)NC1CCCCC1)c1ccccc1C)OC (stereo not drawn) | 24.2% |
| CCN1/C(=C/c2ccc3cc(C)cc(C)c3[n+]2CC)Sc2cc(C)ccc21 | 66.3% (active) |
| O=C(N/N=C/c1c(O)ccc2ccccc12)c1cccc(C(F)(F)F)c1 | 78.6% (active) |
| Cc1ccc(S(=O)(=O)N2CCOCC2)cc1NC(=O)CN1CCN(c2ccc(O)cc2)CC1 | -1.58% |
| CC1=C(C(=O)OCc2ccc3c(c2)OCO3)C(c2ccccc2)NC(=O)N1 (stereo not drawn) | 59.2% (active) |
| Cc1nc2ccc(NC(=O)c3ccc(Cl)c(S(=O)(=O)N(C)c4ccccc4)c3)cc2s1 | 35.7% (active) |
| OCCNc1ncnc2ccc(Br)cc12 | 30.6% (active) |
| Cc1nc(N)c(CC(Br)CBr)c(Cl)n1 (stereo not drawn) | 35.4% (active) |
| Cc1ccc(C(=O)O/N=C(\N)c2ccccc2)c(Cl)c1 | -35.4% |
| Cc1oc2c(Cl)c(Cl)c(O)c(CN(C)C)c2c1C(=O)c1ccc(Cl)cc1 | 26.1% |
| COc1cccc(-c2ccc3ncnc(NCc4ccc5c(c4)OCO5)c3c2)c1 | 30.1% (active) |

biological target: Nuclear receptor coactivator 1 (Homo sapiens) (UniProt Q15788); experiment: NCOA1 GAL4-fusion reporter inhibition – cell-based, luminescence, quadruplicate, confirmation (AID 588820); conditions: HEK293 GAL4-SRC1 luciferase reporter, at 3.6 µM, hits give high values;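 also: 0% = DMSO wells and 100% = gossypol 36 µM treated wells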
Sequence (Q15788 whole entry, looked up, the tested form may be a part): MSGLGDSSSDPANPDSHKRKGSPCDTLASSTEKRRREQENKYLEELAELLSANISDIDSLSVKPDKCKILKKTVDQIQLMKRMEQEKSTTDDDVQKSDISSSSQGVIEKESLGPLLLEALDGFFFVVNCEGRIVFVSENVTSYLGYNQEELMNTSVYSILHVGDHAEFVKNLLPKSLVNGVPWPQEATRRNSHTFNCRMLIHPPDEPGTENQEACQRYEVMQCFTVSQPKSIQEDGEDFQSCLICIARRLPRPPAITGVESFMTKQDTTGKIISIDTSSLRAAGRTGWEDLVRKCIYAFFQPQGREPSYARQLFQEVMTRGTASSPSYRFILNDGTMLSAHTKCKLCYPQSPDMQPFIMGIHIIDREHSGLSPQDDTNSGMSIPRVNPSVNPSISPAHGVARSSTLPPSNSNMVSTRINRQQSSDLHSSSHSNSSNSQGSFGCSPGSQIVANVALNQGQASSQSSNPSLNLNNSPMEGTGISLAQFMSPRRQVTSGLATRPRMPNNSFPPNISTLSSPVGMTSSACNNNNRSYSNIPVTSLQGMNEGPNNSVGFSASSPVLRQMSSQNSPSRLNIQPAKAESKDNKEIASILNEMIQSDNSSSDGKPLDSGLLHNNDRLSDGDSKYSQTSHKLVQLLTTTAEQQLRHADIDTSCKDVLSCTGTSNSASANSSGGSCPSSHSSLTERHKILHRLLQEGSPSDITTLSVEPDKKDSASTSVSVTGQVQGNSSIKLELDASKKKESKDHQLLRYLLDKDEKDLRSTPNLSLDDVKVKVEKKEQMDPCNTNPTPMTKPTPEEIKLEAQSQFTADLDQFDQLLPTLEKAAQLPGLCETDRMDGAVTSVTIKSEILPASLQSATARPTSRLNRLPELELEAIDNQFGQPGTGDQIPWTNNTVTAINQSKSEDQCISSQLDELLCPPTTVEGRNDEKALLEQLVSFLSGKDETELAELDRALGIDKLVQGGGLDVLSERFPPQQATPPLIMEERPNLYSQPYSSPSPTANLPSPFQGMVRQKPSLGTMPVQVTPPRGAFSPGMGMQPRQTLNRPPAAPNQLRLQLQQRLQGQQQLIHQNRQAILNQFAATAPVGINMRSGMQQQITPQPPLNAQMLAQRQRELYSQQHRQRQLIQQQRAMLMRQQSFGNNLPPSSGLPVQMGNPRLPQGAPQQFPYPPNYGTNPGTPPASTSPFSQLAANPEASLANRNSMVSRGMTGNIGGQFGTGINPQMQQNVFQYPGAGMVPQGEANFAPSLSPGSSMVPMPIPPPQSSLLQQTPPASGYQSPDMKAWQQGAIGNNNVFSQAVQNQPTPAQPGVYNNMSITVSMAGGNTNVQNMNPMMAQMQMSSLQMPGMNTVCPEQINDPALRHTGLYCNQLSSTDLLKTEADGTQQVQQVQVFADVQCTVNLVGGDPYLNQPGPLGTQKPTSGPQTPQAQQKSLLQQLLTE

| Compound | inhibition |
| --- | --- |
| COc1ccc(-c2c[n+]3c(n2-c2ccccc2)SCC3)cc1 | 11.1% |
| CCOC(=O)C(=Cc1ccccc1)C(=O)c1ccccc1 | 10.6% |
| CCC(=O)Oc1c(C(=O)CC)cc2c(C)cc(=O)oc2c1C | 25.6% |
| CC(=O)N(C(C)=O)c1ncc2c([nH]c3ccccc32)c1C#N | 48.5% (active) |
| CCOC(=O)C(=Cc1cc(=O)c(OC)co1)C(=O)OCC | -0.65% |
| COCC(C)n1c(C)cc(C(=O)COC(=O)c2cc(=O)[nH]c3ccccc23)c1C (stereo not drawn) | -34.1% |
| CCN(CC)c1ccc2cc(NC(=O)CCC(=O)O)c(=O)oc2c1 | 44.2% |
| COc1cc(/C=C2\SC(N)=NC2=O)cc(OC)c1 | 34.7% |
| O=C(CCl)N1N=C(c2cccs2)CC1c1ccco1 (stereo not drawn) | 18.4% |
| COc1ccc(OC)c(/C=C/c2ccnc3ccccc23)c1 | 34.5% |
| CC12CCC(C(=O)N/N=C/c3ccc(O)cc3O)(OC1=O)C2(C)C (stereo not drawn) | 11.4% |
| CCOc1ccc(-n2c(C)c(C(C)=O)c3cc(OC(C)=O)ccc32)cc1 | 65.8% (active) |
| COc1ccc(C(C(=O)NC2CCCCC2)N(C(=O)CCl)c2ccc(C)cc2)cc1 (stereo not drawn) | 35.7% |
| NC(=O)C(C(=O)/C=C/c1ccc(Cl)cc1)=C1SCCS1 | 30.9% |
| Cc1sc2ncnc(N3CCC(C(=O)Nc4ccccc4C(C)(C)C)CC3)c2c1C | 41.9% |
| COc1ccc(C)cc1N=Nc1ccc(O)c2ncccc12 | -18.4% |
| Cn1c(CC(=O)Nc2ccc(Cl)c(Cl)c2)nnc1SCC(=O)N1CCN(c2ccccc2)CC1 | 9.04% |
| CCOC(=O)c1c(C)c2c(=O)[nH]cnc2n1-c1ccccc1 | 59.9% (active) |
| COc1ccc(-n2cnc3c(sc4nccc(N(C)C)c43)c2=O)cc1 | 33.3% |
| COc1ccc(-n2cc(-c3ccccc3)[n+]3c2CCCCC3)cc1 | 16.8% |

| Compound | inhibition |
| --- | --- |
| COc1ccc(/C=C2\N=C(C(C)(C)C)OC2=O)c(OC)c1 | 10% |
| CN(CC1CCCO1)S(=O)(=O)c1ccc(C(=O)Nc2nc3cc4c(cc3s2)OCO4)cc1 (stereo not drawn) | 0.14% |
| CN1CC(=O)N2C(c3cccc([N+](=O)[O-])c3)c3[nH]c4ccccc4c3C[C@H]2C1=O (stereo partly drawn) | 26.9% |
| N=c1c2c(-c3ccccc3)c(-c3ccccc3)n(Cc3ccccc3)c2ncn1CCCO | 42.6% |
| O=C(N/N=C/c1cc([N+](=O)[O-])ccc1O)c1cccc(N2CCCC2=O)c1 | 34.5% |
| CCc1ccc(-c2cc(C(F)(F)F)n3nc(C(=O)Nc4cnn(Cc5ccc(C)cc5)c4)cc3n2)s1 | -3.69% |
| c1ccc(CNc2c3ccccc3nc3ccccc23)cc1 | 0.54% |
| Nc1nccc(-c2ccc(-n3cnc4ccccc43)cc2)n1 | 57.7% (active) |
| CN=C1S/C(=C\c2cc(C)n(-c3ccccc3F)c2C)C(=O)N1C | -105% |
| COC(CN(C(=O)CCl)C(C(=O)NC1CCCCC1)c1ccccc1C)OC (stereo not drawn) | 26.2% |
| CCN1/C(=C/c2ccc3cc(C)cc(C)c3[n+]2CC)Sc2cc(C)ccc21 | 0.74% |
| O=C(N/N=C/c1c(O)ccc2ccccc12)c1cccc(C(F)(F)F)c1 | 60.8% (active) |
| Cc1ccc(S(=O)(=O)N2CCOCC2)cc1NC(=O)CN1CCN(c2ccc(O)cc2)CC1 | -6.12% |
| CC1=C(C(=O)OCc2ccc3c(c2)OCO3)C(c2ccccc2)NC(=O)N1 (stereo not drawn) | 68.9% (active) |
| Cc1nc2ccc(NC(=O)c3ccc(Cl)c(S(=O)(=O)N(C)c4ccccc4)c3)cc2s1 | 3.35% |
| OCCNc1ncnc2ccc(Br)cc12 | 29.2% |
| Cc1nc(N)c(CC(Br)CBr)c(Cl)n1 (stereo not drawn) | 44.4% |
| Cc1ccc(C(=O)O/N=C(\N)c2ccccc2)c(Cl)c1 | -120% |
| Cc1oc2c(Cl)c(Cl)c(O)c(CN(C)C)c2c1C(=O)c1ccc(Cl)cc1 | 44.2% |
| COc1cccc(-c2ccc3ncnc(NCc4ccc5c(c4)OCO5)c3c2)c1 | 45.2% |
